A word on the inhibition: it is the percentage by which the read-out fell short of the control.

Results on 16 compounds are retold here after PubChem BioAssay.

Test [1] concerns TRPC4 beta (transient receptor potential cation channel C4), mouse. Briefly: activators of mouse TRPC4 channel, confirmation, cell-based, Fluo4 calcium, HEK293 TRPC4beta/mu-opioid, duplicates, 10 µM (AID 2426;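 active = fluorescence ratio normalized to control raised more than 50% in primary screen plus both repeat runs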;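 for activation: percent rise of integrated ratio over buffer wells lacking compound which define 0%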). Particulars: Fluo4 calcium fluorescence, at 10 µM; hits give high values.
For test [2], the system named is transient receptor potential cation channel C4 beta (TRPC4), mouse. Briefly: activators of mouse TRPC4 channel, confirmation, cell-based, second round, Fluo4, HEK293 TRPC4beta/mu-opioid, 1 µM (AID 2461;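 active = primary screen active and over 50% activation in each of two duplicate runs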). The settings on record: Fluo4 calcium fluorescence, at 1 µM; hits give high values.
The test system of test [3] is TRPC4 (transient receptor potential cation channel C4 beta), mouse. The test can be described thus: positive allosteric modulators of mouse TRPC4, confirmation, cell-based, second round, Fluo-4, HEK293 TRPC4beta/mu-opioid, 1 µM (AID 2554;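 active = primary screen hit whose fluorescence ratio, in both repeats, exceeds the weak agonist control mean by 3 SD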). Particulars: DAMGO EC20, Fluo-4 calcium flux, at 1 µM; hits give high values. (Calcium assays in cells follow changes in intracellular calcium, usually with a dye or a luminescent sensor.)

Test [4] deals with TRPC4 beta (transient receptor potential cation channel C4), mouse. Briefly: positive allosteric modulators of mouse TRPC4, confirmation, cell-based, Fluo-4, HEK293 TRPC4beta/mu-opioid (AID 2555;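 active = primary screen hit whose calcium fluorescence ratio, in both repeats, exceeds the weak agonist control mean by 3 SD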). Particulars: DAMGO EC20, Fluo-4 calcium flux, at 10 µM; hits give high values.
The target of test [5] is Short transient receptor potential channel 4 (Mus musculus) (UniProt Q9QUQ5). Briefly: inhibitors of mouse TRPC4 channel, confirmation, cell-based, Fluo4, HEK293 TRPC4beta/mu-opioid (AID 2636). Particulars: DAMGO, Fluo4 calcium flux, at 10 µM; hits give high values.
The target is the same in test [6]. Briefly: inhibitors of mouse TRPC4 channel, confirmation, cell-based, second round, Fluo4, HEK293 TRPC4beta/mu-opioid, 1 µM (AID 2637;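 active = calcium signal ratio cut to more than 3 SD under the fully stimulated control mean yet still positive, in both repeats and the primary screen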). The settings on record: Fluo4 calcium flux, DAMGO, at 1 µM; hits give high values.
Test [7] has the same target. Briefly: mouse TRPC4 channel activators, dose response, cell-based, HEK293 TRPC4/mu-opioid, Fluo-4 calcium (AID 434937;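 active = primary screen activator hit with a dose response curve and TRPC4 channel activation at any tested dose; inactive = no activation, no dose response, or not a primary hit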).
The target is the same in test [8]. Briefly: TRPC4 positive allosteric modulators, dose response, cell-based, HEK293 TRPC4/mu-opioid, Fluo-4 calcium, EC20 DAMGO (AID 434941;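 active = earlier screen potentiator hit that boosts the TRPC4 ion channel at some dose, with a dose response; inactive = no potentiation, no dose response, or not a prior hit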;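 note: calcium entry triggered by an EC20 dose of DAMGO at the co-expressed mu-opioid receptor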).
For test [9] the target is unchanged. The test can be described thus: mouse TRPC4 channel inhibitors, dose response, cell-based, HEK293 TRPC4/mu-opioid, Fluo-4 calcium (AID 434942;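 active = primary screen inhibitor hit that blocks the TRPC4 channel at some tested dose, yielding a dose curve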).
Test [10] concerns the target Short transient receptor potential channel 6 (Mus musculus) (UniProt Q61143). The test can be described thus: inhibition of mouse TRPC6 channel, confirmation, selectivity assay for TRPC4 inhibitor project, cell-based, HEK293, membrane potential dye, duplicate (AID 434948;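 active = active in primary screen and both duplicates, each dropping signal beyond three positive-control SD with fluorescence still positive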). The settings on record: HEK293 TRPC6, membrane potential dye fluorescence, at 10 µM, stimulated with maximal-effect acetylcholine; hits give high values.

Test [11] shares this target. Briefly: activation of mouse TRPC6 channel, confirmation, selectivity assay for TRPC4 activator project, cell-based, HEK293, membrane potential dye, duplicate (AID 434950;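 active = membrane potential signal rise above negative control mean plus 3 SD in both duplicates, also active in the earlier TRPC4 screen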). Particulars: HEK293 TRPC6, membrane potential fluorescence, at 10 µM; hits give high values.
The target is the same in test [12]. The test can be described thus: TRPC6 potentiation by TRPC4 potentiator hits, confirmation, selectivity assay for TRPC4 potentiator project, HEK293 cells, membrane potential dye, duplicate (AID 434952;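 active = compound raising the membrane signal above positive-control mean plus 3 SD in both repeats, and a primary screen hit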). The settings on record: HEK293 TRPC6, membrane potential dye fluorescence, at 10 µM, maximal acetylcholine added after compound; hits give high values.
Test [13] deals with Short transient receptor potential channel 4 (Mus musculus) (UniProt Q9QUQ5). Briefly: calcium flux activators in TRPC4/5HT1a cells, counter-screen for TRPC4 activator project, cell-based, second counter screen, HEK293 TRPC4/5HT1a, Fluo-4 (AID 434977;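 active = calcium signal rise above buffer-control mean plus 5 SD in both duplicates, and also a hit in the primary screen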). The settings on record: Fluo-4 calcium flux, at 10 µM; hits give high values.
Test [14] is described as follows: calcium flux inhibitors in TRPC4/5HT1a cells, confirmation, counter-screen for TRPC4 inhibitor project, cell-based, second counter screen, HEK293 TRPC4/5HT1a, Fluo-4 (AID 434978;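 active = primary screen active whose calcium signal fell more than 3 SD beyond the full-serotonin control mean in both duplicate plates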;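 for outcome: serotonin given first at submaximal then at maximal dose after compound preincubation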). The settings on record: Fluo-4 calcium flux, at 10 µM, serotonin added to trigger calcium flux; hits give high values.
Test [15] concerns TRPC4 (mouse), co-expressed with 5HT1a in HEK293. Briefly: calcium flux potentiators in TRPC4/5HT1a cells, confirmation, counter-screen for TRPC4 potentiator project, cell-based, second counter screen, HEK293 TRPC4/5HT1a, Fluo-4 (AID 434979;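 active = signal rise over 3 SD above mean of control wells given weak agonist, in both repeats and first screen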). The settings on record: Fluo-4 calcium flux, at 10 µM, serotonin added at its EC20 dose; hits give high values.
Test [16] can be described thus: calcium flux activation in mu-opioid HEK293 cells, confirmation, counter-screen for TRPC4 activator project, cell-based, HEK293 mu-opioid receptor line (AID 449723;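 active = hit in primary screen, with calcium signal over 5 SD above buffer well mean in both duplicates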;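 note: counter screen cells carry the mu-opioid receptor alone and lack TRPC4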). The settings on record: Fluo-4 calcium fluorescence, at 10 µM; hits give high values.
The nature of test [17]: calcium flux enhancement in mu-opioid HEK293 cells, confirmation, counter-screen for TRPC4 allosteric potentiator project, cell-based, HEK293 mu-opioid receptor line (AID 449724;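 active = calcium signal rise more than 3 SD above the low-dose agonist control mean, in both duplicate plates and the primary screen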;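 note: HEK293 cells carrying mu-opioid receptor only with no TRPC4 channel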). Particulars: Fluo-4 calcium flux, at 10 µM, compound added before EC20 DAMGO stimulus; hits give high values.

For some assays here: Results with a measured potency or affinity are listed apart. Active and inactive are the calls of the source.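 Rule for the calls, unless noted: active = calcium signal cut by more than 3 SD below the full-agonist control yet still positive, in both repeats and the earlier primary screen; inactive = the rest.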

Short transient receptor potential channel 6 (Mus musculus), sequence (Q61143 whole entry, looked up): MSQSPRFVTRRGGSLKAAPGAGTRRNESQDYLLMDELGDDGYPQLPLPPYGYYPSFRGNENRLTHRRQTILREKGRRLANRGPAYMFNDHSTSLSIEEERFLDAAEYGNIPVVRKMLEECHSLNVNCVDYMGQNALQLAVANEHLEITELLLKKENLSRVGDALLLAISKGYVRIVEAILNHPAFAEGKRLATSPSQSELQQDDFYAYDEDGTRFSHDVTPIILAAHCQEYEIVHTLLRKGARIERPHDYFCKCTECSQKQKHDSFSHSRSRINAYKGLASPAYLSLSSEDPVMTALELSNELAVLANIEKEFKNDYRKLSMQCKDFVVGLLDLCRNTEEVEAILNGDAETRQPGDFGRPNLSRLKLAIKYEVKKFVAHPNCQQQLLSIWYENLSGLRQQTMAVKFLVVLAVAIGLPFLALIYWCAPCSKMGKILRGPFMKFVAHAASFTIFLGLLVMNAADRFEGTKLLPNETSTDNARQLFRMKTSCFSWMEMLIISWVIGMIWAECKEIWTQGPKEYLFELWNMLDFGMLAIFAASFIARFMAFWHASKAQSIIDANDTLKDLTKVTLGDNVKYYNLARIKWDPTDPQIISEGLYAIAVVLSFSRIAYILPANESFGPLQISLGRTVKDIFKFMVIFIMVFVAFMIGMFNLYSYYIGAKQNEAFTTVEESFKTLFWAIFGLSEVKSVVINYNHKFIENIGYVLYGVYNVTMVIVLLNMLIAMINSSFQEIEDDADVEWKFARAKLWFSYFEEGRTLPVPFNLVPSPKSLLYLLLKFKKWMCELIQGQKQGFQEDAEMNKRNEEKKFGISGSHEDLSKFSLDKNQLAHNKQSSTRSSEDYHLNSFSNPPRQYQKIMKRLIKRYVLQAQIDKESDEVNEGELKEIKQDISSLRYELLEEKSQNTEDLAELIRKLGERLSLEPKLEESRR
Short transient receptor potential channel 4 (Mus musculus), sequence (Q9QUQ5 whole entry, looked up): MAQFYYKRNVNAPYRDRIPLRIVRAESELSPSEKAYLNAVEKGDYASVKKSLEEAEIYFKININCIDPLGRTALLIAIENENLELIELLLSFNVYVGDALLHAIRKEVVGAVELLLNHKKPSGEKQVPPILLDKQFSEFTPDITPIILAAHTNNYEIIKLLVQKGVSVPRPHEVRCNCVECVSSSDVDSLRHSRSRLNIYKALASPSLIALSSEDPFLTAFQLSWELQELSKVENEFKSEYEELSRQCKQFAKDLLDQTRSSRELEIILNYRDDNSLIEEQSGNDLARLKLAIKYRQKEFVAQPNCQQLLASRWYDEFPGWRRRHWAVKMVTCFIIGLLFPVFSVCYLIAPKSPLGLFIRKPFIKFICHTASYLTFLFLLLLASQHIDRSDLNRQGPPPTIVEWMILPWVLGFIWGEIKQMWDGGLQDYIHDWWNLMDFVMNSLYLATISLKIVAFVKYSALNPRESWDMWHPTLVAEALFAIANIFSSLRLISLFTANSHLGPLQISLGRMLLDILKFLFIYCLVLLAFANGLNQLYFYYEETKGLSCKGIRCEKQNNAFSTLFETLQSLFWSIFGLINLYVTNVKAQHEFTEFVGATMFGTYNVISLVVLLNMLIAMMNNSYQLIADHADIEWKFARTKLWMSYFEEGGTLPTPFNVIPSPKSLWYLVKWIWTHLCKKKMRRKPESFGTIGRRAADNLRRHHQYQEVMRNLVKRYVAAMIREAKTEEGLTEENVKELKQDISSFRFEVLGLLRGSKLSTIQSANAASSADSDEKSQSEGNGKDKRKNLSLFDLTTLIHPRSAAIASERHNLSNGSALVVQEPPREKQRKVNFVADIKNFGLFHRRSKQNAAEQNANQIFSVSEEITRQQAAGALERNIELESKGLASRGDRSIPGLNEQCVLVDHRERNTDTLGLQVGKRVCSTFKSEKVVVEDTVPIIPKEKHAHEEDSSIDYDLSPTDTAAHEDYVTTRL

Take `N=c1c(C(=O)NCc2ccc(F)cc2)cc2c(=O)n3ccccc3nc2n1Cc1ccco1`: the outcome in test [1], in test [2], in [3], in test [5], in [6] and in [7] was inactive. Moreover, the outcome in test [8], in test [9], in test [10], in test [11], in test [12] and in [13] was inactive. The outcome in test [14], in [15], in test [16] and in test [17] was inactive. In test [4], the potentiation is 17% (active).
Consider `COc1ccc(Cc2noc(CN(C)CC3CCN(Cc4ccccc4)CC3)n2)cc1OC`, for which the result in test [1], in test [2], in test [3], in test [4], in [5] and in test [6] was inactive. Moreover, the result in [7], in test [8], in test [9], in test [10], in test [11] and in test [12] was inactive. Also, the outcome in [13], in [14], in [15], in test [16] and in test [17] was inactive.
With `CN(C)CCCNc1ncnc2c1cnn2Cc1ccccc1Cl`, the outcome in [1], in [2], in test [3], in test [5], in test [6] and in test [7] was inactive. The result in test [8], in test [9], in test [10], in [11], in [12] and in [13] was inactive. The outcome in test [14], in test [16] and in [17] was inactive. Also, the potentiation is 15% (active) in [4] and 19.8% (active) in test [15].
Regarding `Cn1c(/N=C/c2ccccc2[N+](=O)[O-])nc2ccccc21`, the outcome in test [1], in [2], in test [3], in [4], in test [5] and in [6] was inactive. Besides, the outcome in test [7], in test [8], in [9], in test [10], in [11] and in test [12] was inactive. The outcome in test [13], in test [14], in test [16] and in [17] was inactive. Also, the potentiation in [15] was 11.9% (active).
As for `CN(CC(=O)Nc1ccc(F)cc1)C(=O)COC(=O)C1CCN(c2ccc(C(F)(F)F)cn2)CC1`, the outcome in test [1], in [2], in test [3], in test [4], in test [6] and in [7] was inactive. The outcome in test [8], in test [9], in test [10], in test [11], in test [12] and in [13] was inactive. Moreover, the result in test [15], in test [16] and in test [17] was inactive. Further, the inhibition in test [5] was 70% (active); in [14], 36.3% (active).
Regarding `O=C(C1CC1)N1CCc2cc(S(=O)(=O)NC3CCN(Cc4ccccc4)CC3)ccc21`, the result in test [1], in [2], in test [3], in test [4], in test [5] and in [6] was inactive. The result in [7], in test [8], in test [9], in test [10], in test [11] and in test [12] was inactive. Further, the outcome in test [13], in test [14], in [15], in test [16] and in test [17] was inactive.
In the case of `CCN(CC)c1ccc(CNc2nc3ccccc3n2CCN2CCCCC2)cc1`, in [1], the activation is 109% (active). Moreover, the result in test [2], in test [3], in test [4], in test [5], in [6] and in test [7] was inactive. Besides, the result in test [8], in [9], in test [10], in test [11], in test [12] and in test [13] was inactive. Also, the outcome in [14], in [15], in [16] and in [17] was inactive.
On to `O=C(COC(=O)CSc1ccc([N+](=O)[O-])cc1)NCCCc1ccccc1`, for which the result in [1], in test [2], in test [3], in [4], in test [5] and in [6] was inactive. For the same compound, the result in test [7], in test [8], in test [9], in [10], in test [11] and in [12] was inactive. The outcome in test [13], in [14], in [15], in test [16] and in [17] was inactive.
As for `Cc1ccccc1-c1n[nH]c(=S)n1Cc1ccccc1`, the outcome in test [1], in [2], in test [3], in test [4], in [5] and in [6] was inactive. The outcome in [7], in [8], in test [9], in [10], in test [11] and in [12] was inactive. Besides, the outcome in test [13], in test [14], in [15], in [16] and in [17] was inactive.
As to `CCOc1ccc2nc(NCCNC(=O)C3CC3)c(C)cc2c1`, the outcome in [1], in test [2], in test [3], in test [4], in [5] and in [6] was inactive. Further, the result in [7], in [8], in test [9], in [10], in [11] and in test [12] was inactive. The result in test [13], in [14], in test [15], in test [16] and in [17] was inactive.
As to `Nc1nn2c(C(F)(F)F)cc(=O)[nH]c2c1N=Nc1cccc(F)c1`, the outcome in test [1], in test [2], in [3], in test [4], in test [5] and in [6] was inactive. The result in [7], in test [8], in test [9], in test [10], in test [11] and in test [12] was inactive. Also, the outcome in [13], in test [14], in [15], in test [16] and in test [17] was inactive.
Regarding `CCOc1ccc(S(=O)(=O)N2CCN(C(=S)NC3CC3)CC2)cc1`, the result in [1], in test [2], in test [3], in test [5], in [6] and in test [7] was inactive. Moreover, the outcome in test [8], in test [9], in [10], in [11], in test [12] and in test [13] was inactive. Further, the outcome in [14], in [16] and in test [17] was inactive. Moreover, the potentiation in [4] is 9% (active); in test [15], 30.7% (active).
With `C/C(CC(=O)NCc1ccc(Cl)cc1)=N\NC(=O)COc1ccc(C)cc1Br`, the result in [1], in test [2], in test [3], in test [4], in test [5] and in [6] was inactive. Also, the result in test [7], in test [8], in test [9], in test [10], in test [11] and in test [12] was inactive. For the same compound, the result in test [13], in test [14], in test [15], in test [16] and in test [17] was inactive.
With `Cc1ccc(C(=O)NNC(=O)C2CSC3(C)CCC(=O)N23)cc1` (configuration not stated), the result in test [1], in [2], in [3], in test [4], in [5] and in test [6] was inactive. The result in test [7], in [8], in [9], in [10], in test [11] and in [12] was inactive. Moreover, the outcome in test [13], in [14], in test [16] and in test [17] was inactive. Moreover, the potentiation in test [15] is 7.03% (active).
In the case of `COc1ccccc1N1CCN(Cc2cc(=O)c(OCC(=O)NC3CCCC3)co2)CC1`, the result in [1], in test [2], in test [3], in test [4], in test [5] and in test [6] was inactive. Besides, the outcome in test [7], in [8], in test [9], in [10], in test [11] and in [12] was inactive. Besides, the result in test [13], in test [14], in test [15], in test [16] and in test [17] was inactive.
`CSCC[C@H](NC(=O)N1CCn2c1nc1ccccc12)C(=O)NCc1ccc(F)cc1`: the result in test [1], in [2], in [3], in test [5], in test [6] and in [7] was inactive. Moreover, the result in [8], in test [9], in test [10], in test [11], in [12] and in [13] was inactive. In addition, the outcome in test [14], in [15], in test [16] and in test [17] was inactive. For the same compound, the potentiation in [4] is 27% (active).
